Measurements reported in ChEMBL document CHEMBL2218924, “A broad activity screen in support of a chemogenomic map for kinase signalling research and drug discovery” (Biochem J, 2013).

Tests used:
[1] = target: T1, Ephrin type-A receptor 3 (Homo sapiens) (UniProt P29320); settings: at 10 µM
T1 sequence (whole entry): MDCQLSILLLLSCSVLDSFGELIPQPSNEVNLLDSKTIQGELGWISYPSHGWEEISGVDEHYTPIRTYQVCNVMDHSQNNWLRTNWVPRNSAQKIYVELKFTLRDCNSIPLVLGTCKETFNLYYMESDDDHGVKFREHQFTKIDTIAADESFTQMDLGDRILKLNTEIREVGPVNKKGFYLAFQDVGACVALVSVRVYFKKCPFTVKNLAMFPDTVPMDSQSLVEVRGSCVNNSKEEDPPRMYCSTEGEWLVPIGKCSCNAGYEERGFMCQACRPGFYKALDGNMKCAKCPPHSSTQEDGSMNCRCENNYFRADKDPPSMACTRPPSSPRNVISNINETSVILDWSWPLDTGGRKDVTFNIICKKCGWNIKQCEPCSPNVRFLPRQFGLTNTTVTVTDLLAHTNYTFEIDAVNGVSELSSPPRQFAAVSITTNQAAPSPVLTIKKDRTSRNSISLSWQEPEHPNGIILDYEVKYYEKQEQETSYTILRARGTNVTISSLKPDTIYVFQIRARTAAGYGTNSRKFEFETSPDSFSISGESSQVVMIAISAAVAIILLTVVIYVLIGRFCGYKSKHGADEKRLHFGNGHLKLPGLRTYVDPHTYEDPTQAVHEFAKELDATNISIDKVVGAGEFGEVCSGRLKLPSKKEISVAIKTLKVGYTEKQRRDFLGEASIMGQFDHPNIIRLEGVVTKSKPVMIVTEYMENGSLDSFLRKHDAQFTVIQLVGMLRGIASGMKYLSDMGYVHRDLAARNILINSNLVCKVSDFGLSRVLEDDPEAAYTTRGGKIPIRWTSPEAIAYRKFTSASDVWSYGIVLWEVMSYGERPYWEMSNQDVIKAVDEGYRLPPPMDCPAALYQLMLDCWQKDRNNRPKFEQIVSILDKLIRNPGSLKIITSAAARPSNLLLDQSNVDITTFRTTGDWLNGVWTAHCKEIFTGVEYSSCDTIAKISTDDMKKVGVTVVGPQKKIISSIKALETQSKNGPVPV

[2] = target: Ephrin type-A receptor 4 (Homo sapiens) (UniProt P54764); settings: at 1 µM
[3] = target: Ephrin type-A receptor 4 (Homo sapiens) (UniProt P54764); settings: at 10 µM
[4] = target: Ephrin type-A receptor 5 (Homo sapiens) (UniProt P54756); settings: at 1 µM
[5] = target: Ephrin type-A receptor 5 (Homo sapiens) (UniProt P54756); settings: at 10 µM
[6] = target: Ephrin type-A receptor 7 (Homo sapiens) (UniProt Q15375); settings: at 1 µM
[7] = target: T2, Ephrin type-A receptor 8 (Homo sapiens) (UniProt P29322); settings: at 10 µM
T2 sequence (whole entry): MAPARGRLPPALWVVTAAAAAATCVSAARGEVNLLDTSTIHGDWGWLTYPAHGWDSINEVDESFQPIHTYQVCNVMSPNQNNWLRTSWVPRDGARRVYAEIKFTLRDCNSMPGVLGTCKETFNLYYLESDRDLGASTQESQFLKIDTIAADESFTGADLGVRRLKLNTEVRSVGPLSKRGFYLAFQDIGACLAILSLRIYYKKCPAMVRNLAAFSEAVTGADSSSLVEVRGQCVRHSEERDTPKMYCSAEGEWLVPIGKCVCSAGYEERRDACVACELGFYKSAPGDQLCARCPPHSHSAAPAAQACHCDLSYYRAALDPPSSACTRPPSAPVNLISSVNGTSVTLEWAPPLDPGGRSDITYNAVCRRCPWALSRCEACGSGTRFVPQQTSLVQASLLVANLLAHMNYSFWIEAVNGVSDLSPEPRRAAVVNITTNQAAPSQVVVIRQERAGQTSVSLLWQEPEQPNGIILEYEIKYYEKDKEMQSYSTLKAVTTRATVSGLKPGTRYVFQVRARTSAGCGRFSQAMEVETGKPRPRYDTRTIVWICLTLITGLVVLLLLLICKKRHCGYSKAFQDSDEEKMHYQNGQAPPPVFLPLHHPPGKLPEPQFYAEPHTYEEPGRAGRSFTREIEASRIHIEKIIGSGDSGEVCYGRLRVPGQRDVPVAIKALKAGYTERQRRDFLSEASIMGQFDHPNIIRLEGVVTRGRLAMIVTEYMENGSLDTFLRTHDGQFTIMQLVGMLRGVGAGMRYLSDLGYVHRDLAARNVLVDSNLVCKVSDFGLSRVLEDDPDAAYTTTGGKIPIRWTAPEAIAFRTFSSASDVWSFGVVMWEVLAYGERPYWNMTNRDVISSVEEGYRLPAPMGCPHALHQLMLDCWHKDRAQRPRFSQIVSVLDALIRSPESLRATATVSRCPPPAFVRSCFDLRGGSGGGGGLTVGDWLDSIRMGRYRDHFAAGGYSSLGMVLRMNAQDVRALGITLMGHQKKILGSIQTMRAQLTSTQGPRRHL

[8] = target: T3, Ephrin type-B receptor 2 (Homo sapiens) (UniProt P29323); settings: at 10 µM
T3 sequence (whole entry): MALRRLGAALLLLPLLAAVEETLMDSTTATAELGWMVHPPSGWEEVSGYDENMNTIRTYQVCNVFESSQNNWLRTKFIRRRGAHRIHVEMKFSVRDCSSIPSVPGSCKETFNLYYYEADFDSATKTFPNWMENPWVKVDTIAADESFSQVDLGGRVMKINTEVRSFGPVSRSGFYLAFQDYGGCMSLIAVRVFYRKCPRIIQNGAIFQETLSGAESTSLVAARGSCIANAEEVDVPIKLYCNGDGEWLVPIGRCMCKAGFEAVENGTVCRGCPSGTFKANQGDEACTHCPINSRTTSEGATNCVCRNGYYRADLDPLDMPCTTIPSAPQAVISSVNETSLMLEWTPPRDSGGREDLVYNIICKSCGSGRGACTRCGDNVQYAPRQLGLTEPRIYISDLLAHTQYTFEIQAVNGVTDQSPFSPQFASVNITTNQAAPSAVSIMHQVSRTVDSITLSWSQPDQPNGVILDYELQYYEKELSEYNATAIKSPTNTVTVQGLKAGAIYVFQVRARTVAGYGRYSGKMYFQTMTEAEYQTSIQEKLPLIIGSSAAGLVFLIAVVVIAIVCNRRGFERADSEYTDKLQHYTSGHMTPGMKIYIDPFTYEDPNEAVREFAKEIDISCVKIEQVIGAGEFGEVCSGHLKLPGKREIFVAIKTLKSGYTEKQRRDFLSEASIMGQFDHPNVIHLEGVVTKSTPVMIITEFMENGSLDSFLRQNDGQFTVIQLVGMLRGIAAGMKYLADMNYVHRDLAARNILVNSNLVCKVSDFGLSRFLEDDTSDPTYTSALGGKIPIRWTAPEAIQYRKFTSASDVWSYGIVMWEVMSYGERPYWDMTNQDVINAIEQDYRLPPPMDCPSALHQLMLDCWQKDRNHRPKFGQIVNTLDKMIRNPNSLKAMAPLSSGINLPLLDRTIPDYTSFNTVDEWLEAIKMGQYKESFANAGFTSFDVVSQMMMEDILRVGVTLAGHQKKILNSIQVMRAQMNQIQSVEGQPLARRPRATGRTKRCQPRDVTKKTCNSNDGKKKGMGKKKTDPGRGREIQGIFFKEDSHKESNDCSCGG

[9] = target: T4, Ephrin type-B receptor 3 (Homo sapiens) (UniProt P54753); settings: at 1 µM
T4 sequence (whole entry): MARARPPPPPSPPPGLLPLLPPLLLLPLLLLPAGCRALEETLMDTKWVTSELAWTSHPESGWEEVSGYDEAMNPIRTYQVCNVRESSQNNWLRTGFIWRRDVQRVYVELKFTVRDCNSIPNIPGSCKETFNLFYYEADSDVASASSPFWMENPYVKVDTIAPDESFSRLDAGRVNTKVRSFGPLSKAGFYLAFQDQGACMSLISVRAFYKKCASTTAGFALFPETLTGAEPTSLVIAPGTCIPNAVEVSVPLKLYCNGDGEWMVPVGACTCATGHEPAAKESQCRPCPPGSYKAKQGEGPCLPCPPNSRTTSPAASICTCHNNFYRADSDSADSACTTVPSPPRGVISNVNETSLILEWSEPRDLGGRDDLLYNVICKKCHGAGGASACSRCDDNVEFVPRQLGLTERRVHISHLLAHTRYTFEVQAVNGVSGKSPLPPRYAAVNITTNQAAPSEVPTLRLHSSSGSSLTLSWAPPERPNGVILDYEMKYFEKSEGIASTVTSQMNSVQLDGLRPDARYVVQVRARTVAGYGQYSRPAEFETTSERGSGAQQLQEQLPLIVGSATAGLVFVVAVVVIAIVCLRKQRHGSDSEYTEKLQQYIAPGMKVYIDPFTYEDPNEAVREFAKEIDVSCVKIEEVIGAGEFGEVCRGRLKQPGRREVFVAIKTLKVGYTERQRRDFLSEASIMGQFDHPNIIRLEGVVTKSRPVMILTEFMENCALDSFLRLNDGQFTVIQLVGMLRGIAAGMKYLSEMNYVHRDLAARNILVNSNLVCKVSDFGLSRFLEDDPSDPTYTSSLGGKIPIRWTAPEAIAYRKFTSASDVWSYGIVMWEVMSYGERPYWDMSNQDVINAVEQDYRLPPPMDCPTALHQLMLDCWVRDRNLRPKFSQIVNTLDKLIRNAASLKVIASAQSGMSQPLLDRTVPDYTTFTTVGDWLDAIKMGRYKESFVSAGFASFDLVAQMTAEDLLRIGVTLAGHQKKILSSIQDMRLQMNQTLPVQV

[10] = target: T4, Ephrin type-B receptor 3 (Homo sapiens); settings: at 10 µM
[11] = target: T5, Ephrin type-B receptor 4 (Homo sapiens) (UniProt P54760); settings: at 1 µM
T5 sequence (whole entry): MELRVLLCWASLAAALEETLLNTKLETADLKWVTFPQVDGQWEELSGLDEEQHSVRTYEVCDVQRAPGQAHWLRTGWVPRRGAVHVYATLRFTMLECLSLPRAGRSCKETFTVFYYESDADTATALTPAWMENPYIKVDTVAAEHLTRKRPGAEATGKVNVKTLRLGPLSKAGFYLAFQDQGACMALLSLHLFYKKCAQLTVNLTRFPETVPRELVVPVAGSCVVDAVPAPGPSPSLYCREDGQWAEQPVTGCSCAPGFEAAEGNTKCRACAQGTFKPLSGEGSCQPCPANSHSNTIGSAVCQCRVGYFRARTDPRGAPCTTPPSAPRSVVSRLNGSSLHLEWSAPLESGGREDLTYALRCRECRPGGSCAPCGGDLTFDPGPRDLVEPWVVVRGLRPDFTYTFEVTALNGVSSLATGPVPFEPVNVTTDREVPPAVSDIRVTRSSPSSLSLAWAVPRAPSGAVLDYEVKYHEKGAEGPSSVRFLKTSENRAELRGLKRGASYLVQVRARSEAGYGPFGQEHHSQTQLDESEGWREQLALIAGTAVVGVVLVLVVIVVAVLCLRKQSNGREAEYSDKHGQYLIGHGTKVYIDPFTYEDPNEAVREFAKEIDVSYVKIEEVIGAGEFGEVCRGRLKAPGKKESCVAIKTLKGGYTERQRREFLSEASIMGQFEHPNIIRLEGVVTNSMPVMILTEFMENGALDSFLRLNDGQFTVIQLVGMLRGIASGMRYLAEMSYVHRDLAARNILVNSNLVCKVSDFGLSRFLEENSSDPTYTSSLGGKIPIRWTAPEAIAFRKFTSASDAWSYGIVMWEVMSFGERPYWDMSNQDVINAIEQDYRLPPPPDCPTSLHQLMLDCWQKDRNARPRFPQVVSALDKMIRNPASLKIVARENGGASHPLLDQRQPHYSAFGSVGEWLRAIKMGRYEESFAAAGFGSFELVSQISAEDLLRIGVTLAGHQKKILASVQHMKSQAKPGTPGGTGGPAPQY

[12] = target: T5, Ephrin type-B receptor 4 (Homo sapiens); settings: at 10 µM
[13] = target: Receptor tyrosine-protein kinase erbB-4 (Homo sapiens) (UniProt Q15303); settings: at 1 µM
[14] = target: Receptor tyrosine-protein kinase erbB-4 (Homo sapiens) (UniProt Q15303); settings: at 10 µM
[15] = target: Focal adhesion kinase 1 (Homo sapiens) (UniProt Q05397); settings: at 1 µM

Ephrin type-A receptor 4 (Homo sapiens), sequence (P54764 whole entry): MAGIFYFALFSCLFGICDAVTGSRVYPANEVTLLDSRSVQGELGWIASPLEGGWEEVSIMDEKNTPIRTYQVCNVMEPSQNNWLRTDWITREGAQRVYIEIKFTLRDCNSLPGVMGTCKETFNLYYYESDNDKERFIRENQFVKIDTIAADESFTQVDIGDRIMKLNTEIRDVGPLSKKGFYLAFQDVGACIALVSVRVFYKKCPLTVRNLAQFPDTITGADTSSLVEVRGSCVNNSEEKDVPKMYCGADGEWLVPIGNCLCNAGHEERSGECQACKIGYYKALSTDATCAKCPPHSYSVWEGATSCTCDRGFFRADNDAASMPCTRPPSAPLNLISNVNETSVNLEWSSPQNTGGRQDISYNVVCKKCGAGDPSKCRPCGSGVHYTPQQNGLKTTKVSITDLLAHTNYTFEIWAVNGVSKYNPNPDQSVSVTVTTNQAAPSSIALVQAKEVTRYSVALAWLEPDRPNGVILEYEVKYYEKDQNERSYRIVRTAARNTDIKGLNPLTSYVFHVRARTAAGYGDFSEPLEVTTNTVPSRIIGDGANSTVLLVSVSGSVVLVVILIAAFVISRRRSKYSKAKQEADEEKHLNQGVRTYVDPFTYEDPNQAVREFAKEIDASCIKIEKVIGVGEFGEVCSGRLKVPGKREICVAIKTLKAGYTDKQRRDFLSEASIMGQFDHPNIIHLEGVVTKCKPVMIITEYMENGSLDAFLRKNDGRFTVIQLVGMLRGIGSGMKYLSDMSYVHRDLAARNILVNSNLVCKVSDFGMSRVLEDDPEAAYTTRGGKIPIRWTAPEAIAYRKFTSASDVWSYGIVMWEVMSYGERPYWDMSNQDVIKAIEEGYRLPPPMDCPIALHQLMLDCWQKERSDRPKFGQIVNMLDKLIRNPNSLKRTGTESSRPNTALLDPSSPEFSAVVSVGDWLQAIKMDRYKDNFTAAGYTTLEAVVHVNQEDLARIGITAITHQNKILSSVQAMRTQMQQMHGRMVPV
Ephrin type-A receptor 5 (Homo sapiens), sequence (P54756 whole entry): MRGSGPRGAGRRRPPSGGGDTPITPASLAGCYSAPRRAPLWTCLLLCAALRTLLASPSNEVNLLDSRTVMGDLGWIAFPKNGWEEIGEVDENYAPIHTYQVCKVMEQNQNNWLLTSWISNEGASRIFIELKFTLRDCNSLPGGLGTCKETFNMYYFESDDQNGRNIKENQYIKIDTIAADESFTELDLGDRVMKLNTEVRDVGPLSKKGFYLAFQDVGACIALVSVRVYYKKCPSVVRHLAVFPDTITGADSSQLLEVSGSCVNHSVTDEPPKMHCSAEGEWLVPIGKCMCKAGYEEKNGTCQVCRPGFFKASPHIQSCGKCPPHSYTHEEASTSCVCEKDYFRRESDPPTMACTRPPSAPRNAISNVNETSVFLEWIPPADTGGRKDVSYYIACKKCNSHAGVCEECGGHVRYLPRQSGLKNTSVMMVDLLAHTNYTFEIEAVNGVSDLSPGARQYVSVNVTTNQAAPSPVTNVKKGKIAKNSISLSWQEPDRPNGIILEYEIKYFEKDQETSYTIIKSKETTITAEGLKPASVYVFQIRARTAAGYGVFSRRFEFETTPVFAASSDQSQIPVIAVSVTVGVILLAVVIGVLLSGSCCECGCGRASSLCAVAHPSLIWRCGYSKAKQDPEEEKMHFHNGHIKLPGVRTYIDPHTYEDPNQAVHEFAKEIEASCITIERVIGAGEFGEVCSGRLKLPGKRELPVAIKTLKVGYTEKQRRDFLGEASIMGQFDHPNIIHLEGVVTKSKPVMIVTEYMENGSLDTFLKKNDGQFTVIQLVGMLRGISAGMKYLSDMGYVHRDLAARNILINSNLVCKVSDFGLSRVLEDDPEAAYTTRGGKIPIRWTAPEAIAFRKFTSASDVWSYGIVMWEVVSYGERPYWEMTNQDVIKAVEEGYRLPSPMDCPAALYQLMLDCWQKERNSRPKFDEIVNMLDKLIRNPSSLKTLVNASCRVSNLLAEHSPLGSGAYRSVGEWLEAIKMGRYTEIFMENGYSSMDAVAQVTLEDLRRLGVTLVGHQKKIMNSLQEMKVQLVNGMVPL
Receptor tyrosine-protein kinase erbB-4 (Homo sapiens), sequence (Q15303 whole entry): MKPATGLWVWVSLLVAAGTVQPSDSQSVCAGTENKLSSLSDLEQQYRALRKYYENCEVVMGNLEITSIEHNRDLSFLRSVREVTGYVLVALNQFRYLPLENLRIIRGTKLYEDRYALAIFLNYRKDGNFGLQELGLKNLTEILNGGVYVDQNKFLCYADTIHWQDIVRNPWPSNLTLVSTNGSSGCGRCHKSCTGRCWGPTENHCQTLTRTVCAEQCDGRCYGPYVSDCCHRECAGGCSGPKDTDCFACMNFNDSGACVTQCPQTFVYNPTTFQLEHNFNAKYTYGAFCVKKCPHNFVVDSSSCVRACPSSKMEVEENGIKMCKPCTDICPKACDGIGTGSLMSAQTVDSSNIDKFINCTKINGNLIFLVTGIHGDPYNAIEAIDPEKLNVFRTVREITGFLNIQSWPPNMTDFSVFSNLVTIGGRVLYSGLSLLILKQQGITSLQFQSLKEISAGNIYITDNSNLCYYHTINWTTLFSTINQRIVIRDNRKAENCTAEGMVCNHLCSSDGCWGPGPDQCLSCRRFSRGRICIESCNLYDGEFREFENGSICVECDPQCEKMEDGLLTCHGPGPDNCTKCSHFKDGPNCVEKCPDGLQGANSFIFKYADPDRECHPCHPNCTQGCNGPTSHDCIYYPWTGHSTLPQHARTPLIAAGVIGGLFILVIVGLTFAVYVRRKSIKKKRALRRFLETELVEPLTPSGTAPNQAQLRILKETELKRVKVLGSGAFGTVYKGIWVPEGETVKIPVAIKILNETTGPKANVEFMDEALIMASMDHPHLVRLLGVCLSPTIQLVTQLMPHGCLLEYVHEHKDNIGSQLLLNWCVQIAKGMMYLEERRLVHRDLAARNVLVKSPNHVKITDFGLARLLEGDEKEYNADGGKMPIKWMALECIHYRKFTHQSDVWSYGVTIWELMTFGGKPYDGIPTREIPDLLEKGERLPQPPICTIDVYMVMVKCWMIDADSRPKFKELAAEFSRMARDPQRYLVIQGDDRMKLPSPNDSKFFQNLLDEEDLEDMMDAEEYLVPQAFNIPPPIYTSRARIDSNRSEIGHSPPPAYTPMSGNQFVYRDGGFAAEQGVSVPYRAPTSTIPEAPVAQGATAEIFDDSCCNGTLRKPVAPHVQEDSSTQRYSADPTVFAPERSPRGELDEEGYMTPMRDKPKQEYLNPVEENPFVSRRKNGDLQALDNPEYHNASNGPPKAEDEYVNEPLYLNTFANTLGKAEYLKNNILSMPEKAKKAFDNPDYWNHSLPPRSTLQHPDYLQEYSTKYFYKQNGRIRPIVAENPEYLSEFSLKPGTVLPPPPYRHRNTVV
Ephrin type-A receptor 7 (Homo sapiens), sequence (Q15375 28-998 limits assumed): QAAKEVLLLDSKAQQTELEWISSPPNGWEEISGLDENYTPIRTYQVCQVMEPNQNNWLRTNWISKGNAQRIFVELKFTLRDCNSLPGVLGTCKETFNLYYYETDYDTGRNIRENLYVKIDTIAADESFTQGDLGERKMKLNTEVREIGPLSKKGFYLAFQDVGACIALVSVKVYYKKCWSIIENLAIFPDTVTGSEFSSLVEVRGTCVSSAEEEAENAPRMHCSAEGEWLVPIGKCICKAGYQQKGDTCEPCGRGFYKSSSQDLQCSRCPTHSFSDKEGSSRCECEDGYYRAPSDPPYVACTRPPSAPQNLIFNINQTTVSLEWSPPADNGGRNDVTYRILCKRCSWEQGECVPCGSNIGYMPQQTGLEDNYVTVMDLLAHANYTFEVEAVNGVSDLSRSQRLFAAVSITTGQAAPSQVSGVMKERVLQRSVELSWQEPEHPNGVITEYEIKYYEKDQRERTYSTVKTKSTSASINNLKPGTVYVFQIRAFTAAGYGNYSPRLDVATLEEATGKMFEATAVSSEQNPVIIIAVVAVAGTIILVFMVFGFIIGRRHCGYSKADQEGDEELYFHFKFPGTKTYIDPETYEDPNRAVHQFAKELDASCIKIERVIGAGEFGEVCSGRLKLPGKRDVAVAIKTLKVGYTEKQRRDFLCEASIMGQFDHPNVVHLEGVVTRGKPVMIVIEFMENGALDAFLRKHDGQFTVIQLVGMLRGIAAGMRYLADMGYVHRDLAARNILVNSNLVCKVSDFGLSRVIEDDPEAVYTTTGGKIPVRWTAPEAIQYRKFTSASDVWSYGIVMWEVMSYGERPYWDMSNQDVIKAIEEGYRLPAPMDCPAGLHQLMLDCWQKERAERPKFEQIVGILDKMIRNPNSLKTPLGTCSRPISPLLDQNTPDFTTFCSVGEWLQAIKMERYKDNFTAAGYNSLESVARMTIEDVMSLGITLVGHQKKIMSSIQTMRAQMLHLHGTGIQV

## Nc1ncnc2[nH]nc(Nc3ccc(F)cc3)c12
[1]
  residual activity: 42%
[2]
  residual activity: 111%
[3]
  residual activity: 77%
[4]
  residual activity: 82%
[5]
  residual activity: 34%
[6]
  residual activity: 105%
[7]
  residual activity: 43%
[8]
  residual activity: 9%
[9]
  residual activity: 123% (inactive)
[10]
  residual activity: 107%
[11]
  residual activity: 42%
[12]
  residual activity: 6%
[13]
  residual activity: 18%
[14]
  residual activity: 11%
[15]
  residual activity: 109%
